High-throughput results from PubChem.
Hits are enriched below; roughly 4.3% of the tested compounds scored in any of these assays.
ADAM17 inh: ADAM17 inhibitors, primary screen, biochemical, QFRET; Disintegrin and metalloproteinase domain-containing protein 17 (Homo sapiens), P78536; recombinant ADAM17, EDANS/DABCYL FRET peptide cleavage; inhibition, % at 6.95 µM; 370,000 compounds, 0.83% hits; AID 720648, 2013;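 active = inhibition above the mean of compounds lying between control limits plus 3 SD, set per campaign, cut at about 8.5% in these data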;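 also: 0% = DMSO-only wells as the low control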
HGIII-sPLA2 inh: human group III sPLA2 inhibitors, primary screen, biochemical, QFRET, BODIPY PC-A2 liposome substrate | QFRET BODIPY PC-A2 liposome hydrolysis, fluorescence | inhibition, % at 12.2 µM | 370,000 compounds, 0.56% hits | AID 743126, 2013;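 active = inhibition above mean plus 3 SD of compounds lying within the high and low control bounds, cut at about 19% in these data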;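 also: 0% = median of test compound wells and 100% = no enzyme DMSO wells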
ADAM10 inh: human ADAM10 inhibitors, primary screen, biochemical, QFRET, HTS; recombinant ADAM10, EDANS/DABCYL FRET peptide cleavage, 3 h; Disintegrin and metalloproteinase domain-containing protein 10 (Homo sapiens), O14672; inhibition, % at 7 µM; 370,000 compounds, 0.62% hits;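 active = inhibition above a per-campaign cutoff equal to the mean of compounds falling between control-based bounds plus 3 SD, cut at about 20% in these data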;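 also: 0% = DMSO wells while the 100% control is not disclosed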
FAS-TE inh: FAS thioesterase domain inhibitors, primary screen, biochemical, fluorescence intensity, uHTS; recombinant FAS-TE, OMFH fluorogenic substrate, fluorescence endpoint; 360,000 compounds, 0.67% hits; AID 602261, 2012; inhibition, % at 15 µM;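 active = compounds whose normalised, plate-corrected inhibition of enzyme fluorescence in the single-dose primary screen is 50% or more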;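 also: 0% = DMSO with enzyme and 100% = substrate without enzyme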
NR3A LBD binder: binders of NR3A ligand-binding domain, primary screen, biophysical, differential scanning fluorimetry, uHTS; Glutamate receptor ionotropic, NMDA 3A (GRIN3A) ligand-binding domain; NR3A LBD differential scanning fluorimetry, Tm shift; 0% = protein alone, 100% = glycine-bound protein; AID 1259313, 2017; 340,000 compounds, 2.5% hits; Tm shift relative to glycine control, % at 25 µM;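 active = melting temperature shift of at least 10% of the positive control shift, at one fixed dose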
ADAM10 confirm: human ADAM10 inhibitors, confirmation, biochemical, QFRET, triplicate | ADAM10 QFRET peptide cleavage, EDANS fluorescence | 2,100 compounds, 1% hits | shares compounds with ADAM10 inh | inhibition, % at 6.95 µM;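 active = inhibition above about 20% chosen separately for each screening run, limit read from the data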;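 also: 0% = DMSO wells and 100% = marimastat wells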
ADAM17 ctr: ADAM17 inhibitors, counter-screen for ADAM10 exosite inhibitor project, biochemical, QFRET, high throughput. shares compounds with ADAM10 inh. ADAM17 QFRET peptide cleavage, EDANS fluorescence. inhibition, % at 6.95 µM. 2,100 compounds, 0.5% hits. AID 743214, 2013;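 active = mean triplicate inhibition above the solvent-only control wells' mean plus 3 SD, cut at about 12% in these data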;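 also: 0% = DMSO wells and 100% = marimastat wells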
ADAM10 ctr: ADAM10 inhibitors, counter-screen for ADAM17 exosite inhibitor project, biochemical, FRET, human ADAM10; inhibition, % at 6.95 µM; shares compounds with ADAM17 inh; 2,900 compounds, 47% hits; recombinant ADAM10, EDANS/DABCYL FRET peptide cleavage, 3 h;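 active = mean inhibition over the triplicate runs exceeds the activity threshold set in the earlier primary screen, cut at about 20% in these data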;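 also: 0% = DMSO wells and 100% = marimastat wells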
ADAM17 confirm: ADAM17 inhibitors, hit retest, confirmation, biochemical, QFRET peptide cleavage | shares compounds with ADAM17 inh | recombinant ADAM17, EDANS/DABCYL QFRET peptide cleavage | inhibition, % at 6.95 µM | 2,900 compounds, 65% hits;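 active = mean inhibition across replicates above the hit cutoff set in the primary screen, cut at about 8.5% in these data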;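 also: 0% = DMSO wells and 100% = marimastat wells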
* marks the source's active call; other numbers are inactive results.

Screening Cc1ccc(S(=O)(=O)Nc2ccc(-c3nnc(SCc4ccccc4Cl)o3)cc2)cc1 returned ADAM17 inh 9.6*, HGIII-sPLA2 inh -32.6, ADAM10 inh 23.3*, FAS-TE inh 41.1, NR3A LBD binder 26.4*, ADAM10 confirm 11.3, ADAM17 ctr 2.7, ADAM10 ctr 33.6* and ADAM17 confirm 17.1*.
Screening CCOC(=O)[C@H]1[C@H]2COc3ccc(Cl)cc3[C@@H]2N2C(=O)CN(Cc3ccccc3)C(=O)[C@@]12C returned ADAM17 inh 1.0, HGIII-sPLA2 inh -10.6, ADAM10 inh 1.7, FAS-TE inh 13.9 and NR3A LBD binder -0.6.
Screening O=C(Nc1ccc2c(c1)OCCO2)C(c1ccnc2ccccc12)N1CCC(Cc2ccccc2)CC1 (configuration not stated) returned ADAM17 inh 19.4*, HGIII-sPLA2 inh -1.7, ADAM10 inh 36.7*, FAS-TE inh 35.1, ADAM10 confirm 14.2, ADAM17 ctr 4.2, ADAM10 ctr 12.9 and ADAM17 confirm 10.3*.
Cc1[nH]c2ccccc2c1C(=O)C(=O)N1CCN(c2cccc(Cl)c2)CC1 was read as ADAM17 inh 18.3*, HGIII-sPLA2 inh -27.6, ADAM10 inh 24.1*, FAS-TE inh 12.7, NR3A LBD binder 2.0, ADAM10 confirm 1.5, ADAM17 ctr 0.2, ADAM10 ctr 25.4* and ADAM17 confirm 8.8*.
Screening CCCCNS(=O)(=O)/C=C/c1cc2c(cc1CNC(=O)OC(C)(C)C)OCO2 returned ADAM17 inh -18.9, HGIII-sPLA2 inh 2.6 and ADAM10 inh -75.3.
For COC(=O)C1=C(C)N(C)C(=NCc2ccccc2C(F)(F)F)NC1CCc1ccccc1 (configuration not stated) the results were ADAM17 inh -4.0, HGIII-sPLA2 inh -9.3 and ADAM10 inh -8.0.
`CC(=O)c1ccc(NS(=O)(=O)c2ccc3ccccc3c2)cc1` gave ADAM17 inh -1.4, HGIII-sPLA2 inh -9.1, ADAM10 inh -3.7, FAS-TE inh -10.2 and NR3A LBD binder -13.4.
Screening COC(=O)C1=C(C)N(Cc2cccc(C(F)(F)F)c2)C(=NCc2ccc(C(F)(F)F)cc2)NC1c1cccc(F)c1 (configuration not stated) returned ADAM17 inh 9.4*, HGIII-sPLA2 inh -7.9, ADAM10 inh 21.1*, ADAM10 confirm 10.2, ADAM17 ctr 4.6, ADAM10 ctr 22.4* and ADAM17 confirm 12.3*.
For Cc1cc2oc(=O)cc(-c3ccccc3)c2c(C)c1-c1ccc(O)cc1 the results were ADAM17 inh 16.1*, HGIII-sPLA2 inh 0.1, ADAM10 inh 33.1*, FAS-TE inh 34.8, NR3A LBD binder -12.0, ADAM10 confirm 7.7, ADAM17 ctr 3.0, ADAM10 ctr 18.8 and ADAM17 confirm 12.7*.
Screening O=C(NO)c1ccc(OC(F)F)cc1 returned ADAM17 inh 15.1*, HGIII-sPLA2 inh -8.5, ADAM10 inh 25.2*, FAS-TE inh -5.9, NR3A LBD binder -6.1, ADAM10 confirm 11.4, ADAM17 ctr 1.8, ADAM10 ctr 15.2 and ADAM17 confirm 19.0*.
C[C@@H]1CCC(=O)N(CC[C@H](Sc2ccc(Br)cc2)c2ccccc2)CC1 was read as ADAM17 inh 16.1*, HGIII-sPLA2 inh -12.9, ADAM10 inh 21.5*, FAS-TE inh 27.7, NR3A LBD binder 1.8, ADAM10 confirm 6.1, ADAM17 ctr 2.8, ADAM10 ctr 21.3* and ADAM17 confirm 11.4*.
Screening O=[N+]([O-])c1cccnc1N1CCN(Cc2ccc3c(c2)OCO3)CC1 returned ADAM17 inh -1.8, HGIII-sPLA2 inh 3.8, ADAM10 inh -6.6, FAS-TE inh 22.3 and NR3A LBD binder -0.9.
Screening Cc1ccc(CN2CCC[C@]3(N[C@H](c4ccc(C(F)(F)F)cc4)[C@@H]4C(=O)N(Cc5ccccc5)C(=O)[C@@H]43)C2=O)cc1 returned ADAM17 inh 9.7*, HGIII-sPLA2 inh -6.2, ADAM10 inh 20.2*, FAS-TE inh 21.1, ADAM10 confirm 2.1, ADAM17 ctr 1.0, ADAM10 ctr 38.0* and ADAM17 confirm 21.6*.
`CCCc1ccc(C2C3=C(CC(C)(C)CC3=O)NC3=C2C(=O)c2ccccc23)cc1` (configuration not stated) gave ADAM17 inh 7.9, HGIII-sPLA2 inh 1.1, ADAM10 inh 11.8, FAS-TE inh 30.3 and NR3A LBD binder -0.3.
Screening CCCC(=O)N1CCC[C@]2(CC[C@@H](CCC(=O)OCC)O2)C1 returned ADAM17 inh 0.3, HGIII-sPLA2 inh 5.2 and ADAM10 inh 3.1.
O=S(=O)(Nc1ccc2oc(-c3ccccc3)nc2c1)c1ccccc1 was read as ADAM17 inh 8.0, HGIII-sPLA2 inh -75.1, ADAM10 inh -6.2, FAS-TE inh 18.2 and NR3A LBD binder -5.1.
`COc1ccc(OC)c(-c2csc(NC(=O)COC(=O)C3(C)CC3(Cl)Cl)n2)c1` (configuration not stated) gave ADAM17 inh 17.7*, HGIII-sPLA2 inh -11.1, ADAM10 inh 39.0*, FAS-TE inh 33.0, NR3A LBD binder 5.2, ADAM10 confirm 10.0, ADAM17 ctr 2.9, ADAM10 ctr 18.1 and ADAM17 confirm 12.2*.
